# Bioassay records: PubChem BioAssay, National Center for Advancing Translational Sciences (NCATS)
# Shown are actives, neighbours in structure and some others; about 2.4% of the full set was active somewhere.
# GLS inh: blocks human kidney-isoform glutaminase activity; GLS enzymatic activity, qHTS titration; O94925; hit rate 0.21% among 410,000; Potency, µM (doses to about 45.5 µM), inactives show at the top dose activity change, negative = inhibition, most hits filed as inhibitors; also: % is scaled to controls: 0 for no effect and ±100 for the full control effect
#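 Assay buffer: 45 mM KH2PO4 pH 8.2, 0.02% Tween-20. hKGA acts on L-glutamine (1 mM solution added); product glutamate is reported by an oxidase/peroxidase Amplex Red coupling, with fluorescence taken at baseline and 30 min.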
# POLK inh: blocks human DNA polymerase kappa activity. hit rate 0.53% among 400,000. Potency, µM (highest dose often 107 µM), inactives show at the highest dose activity, negative = inhibition, hits mostly inhibitors. purified Pol kappa, fluorescent DNA synthesis assay, 10 min. AID 588579; also: % is scaled to controls: 0 for no effect and ±100 for the full control effect
#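 Pol kappa 10 nM + cpd, 15 min RT; start w/ substrate 50 nM final; fluorescence kinetic read, 0 and 10 min. Neg ctrl: buffer, no enzyme.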
# Pol eta inh: DNA polymerase eta (human) inhibition | Potency, µM (titrated, usually from 114 µM), for inactives: at the highest dose activity change, negative = inhibition, hits mostly inhibitors | hit rate 1.2% among 390,000 | AID 588591 | recombinant Pol eta, fluorescent DNA replication assay | Q9Y253; also: % is scaled to controls: 0 for no effect and ±100 for the full control effect
# Target sequence (Q9Y253 whole entry, looked up): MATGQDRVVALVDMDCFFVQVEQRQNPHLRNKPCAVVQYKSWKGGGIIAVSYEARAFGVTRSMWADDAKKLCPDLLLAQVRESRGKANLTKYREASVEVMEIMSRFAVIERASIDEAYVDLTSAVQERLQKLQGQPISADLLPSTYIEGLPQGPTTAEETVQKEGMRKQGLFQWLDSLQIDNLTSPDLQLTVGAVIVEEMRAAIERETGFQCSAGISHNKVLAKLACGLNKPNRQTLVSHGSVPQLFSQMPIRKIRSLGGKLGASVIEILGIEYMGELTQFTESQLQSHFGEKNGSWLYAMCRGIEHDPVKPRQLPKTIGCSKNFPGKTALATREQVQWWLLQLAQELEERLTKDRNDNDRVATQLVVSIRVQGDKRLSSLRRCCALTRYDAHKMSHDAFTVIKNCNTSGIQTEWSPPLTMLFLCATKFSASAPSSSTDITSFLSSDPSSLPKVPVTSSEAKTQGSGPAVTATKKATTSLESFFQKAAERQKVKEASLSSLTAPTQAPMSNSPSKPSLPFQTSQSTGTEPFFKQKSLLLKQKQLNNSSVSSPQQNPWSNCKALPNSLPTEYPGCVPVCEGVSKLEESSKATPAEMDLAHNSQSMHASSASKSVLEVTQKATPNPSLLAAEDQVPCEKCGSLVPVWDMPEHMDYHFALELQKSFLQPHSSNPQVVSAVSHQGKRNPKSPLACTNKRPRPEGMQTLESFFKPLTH
#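 Fluorescent replication assay: 50 nM final substrate added after a 15 min room-temperature compound preincubation with 10 nM enzyme. Signal taken at 0 min and again at 10 min.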
# Pol iota inh: blocks human DNA polymerase iota activity. Q9UNA4. Pol iota fluorescent replication assay, 10 min. Potency, µM (doses to about 115 µM), inactives show at the highest dose activity, negative = inhibition, actives largely listed as inhibitors. hit rate 1% among 390,000
#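 Pol iota at 10 nM preincubated 15 min with compounds at room temperature; reaction started with fluorescent substrate, 50 nM final. Fluorescence read kinetically at 0 and 10 min; buffer-only wells as negative control.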
# APE1 inh: APE1 (human) endonuclease inhibition; recombinant APE1, TAMRA/BHQ-2 abasic DNA cleavage fluorescence; Potency, µM (series often up to 65.8 µM), for inactives: at the top dose activity change, negative = inhibition, hits mostly inhibitors; hit rate 0.35% among 350,000; P27695;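 also: plate controls were vehicle for no effect and reference inhibitor for full effect; nearly all actives have a fitted effect of over 55% in size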
#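 Enzyme (0.75 nM final) and test compound are incubated 15 min at room temperature before adding 50 nM quenched THF abasic-site duplex. Cleavage dequenches TAMRA, followed at 525/598 nm over three reads one minute apart.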
# POLB inh: DNA polymerase beta (human) inhibition | Pol beta primer extension/strand displacement, fluorescence kinetic | Potency, µM (series often up to 114 µM), for inactives: at the highest dose activity change, negative = inhibition, most hits filed as inhibitors | hit rate 1.3% among 340,000; also: % is scaled to controls: 0 for no effect and ±100 for the full control effect
#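 Homogeneous kinetic assay of primer extension and strand displacement by 10 nM Pol beta, preincubated 15 min at room temperature with compound before 50 nM substrate (final) was added. Read at 0 and 10 min; four-parameter Hill fit.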
# The depositor's hits bear a star; ? = inconclusive; nt = no result shown; ! = a repeat was not active; [ ] = another dose, or the depositor's remark. Calls follow the shape of the dose curve; as a rule, active = well fitted curve in the direction sought with a large enough effect; inconclusive = small, poorly fitted or top-dose-only effect, or another doubt; inactive = no such curve, though single readings can be large; an effect the other way counts as inactive or inconclusive. Potency is read from the fitted curve at half-maximal effect.
SMILES,GLS inh,POLK inh,Pol eta inh,Pol iota inh,APE1 inh,POLB inh
CN(C)S(=O)(=O)c1cccc(NC(=O)NCCCl)c1,-5%,0%,-19%,-13%,15%,27%
CCN(CC)c1ccc(/C=C2\C(=O)N(c3nnc(C)c(=O)[nH]3)N=C2C)cc1,-30%,-4%,?,3.2µM*,?,39%
N#C/C(=C\c1ccc(O)c(O)c1)C(=O)NCCCc1ccccc1,14%,?,16µM*!,?,5%,?
O=C(Nc1ccc(Cl)cn1)C1C(c2ccccc2)C1(Cl)Cl (stereo unspecified),-5%,-11%,-21%,79%,-8%,78%
O=c1oc2ccc(F)cc2c2c1C1O[C@](c3ccsc3)(Cc3c1ccc1ccccc31)O2,nt,nt,nt,nt,?,10µM*
CN=c1sc(C(=O)Nc2ccccc2)c(C)n1C,2%,-6%,-21%,109%,15%,1%
O=C(CC1N=C2c3ccccc3N=C(SCc3ccc(F)cc3)N2C1=O)NCc1ccco1 (stereo unspecified),-11%,-6%,-8%,17%,3%,50µM*
Cc1sc2nc(SCC(=O)Nc3cccc(S(N)(=O)=O)c3)[nH]c(=O)c2c1C,-4%,-24%,?,?,6%,nt
CCOC(=O)C1=NOC(CN(c2ccccc2)S(=O)(=O)c2ccc(Cl)cc2)C1 (stereo unspecified),3%,-4%,-14%,24%,8%,0%
COc1cc(/C=C2\SC(=S)N(NC(=O)c3ccc(O)cc3)C2=O)ccc1O,3%,?,?,50µM*,-16%,13µM*
COc1ccc(S(=O)(=O)N(CC(=O)Nc2ccc3c(c2)OCO3)c2ccccc2OC)cc1,4%,-10%,-4%,0%,-2%,-1%
Cc1c(NS(=O)(=O)c2cccc(C(=O)NCc3ccco3)c2)c(=O)n(-c2ccccc2)n1C,-3%,-36%,?,35µM*,nt,nt
Cc1ccc(C(=O)CSc2nccn2-c2ccccc2)cc1,11%,-7%,-16%,-6%,?,56µM*
Nc1nnc(SCC(=O)Nc2ccc3c(c2)OCCO3)s1,nt,-3%,12%,1%,4%,9%
Cc1cc(=O)oc2cc(OCC(=O)N/N=C/c3ccccc3[N+](=O)[O-])ccc12,59%,?,?,28µM*,-3%,32µM*
C[C@H]1COc2cc(N3CCN(Cc4ccccc4F)CC3)ccc2S(=O)(=O)N1,-1%,nt,nt,nt,nt,nt
Cc1cccc(S(=O)(=O)Nc2ccncc2)c1,13%,-9%,-19%,77%,1%,20%
COc1cc(/C=C2\C(=N)N3N=C(S(C)(=O)=O)SC3=NC2=O)cc(OC)c1OCCOc1cccc(C)c1,-7%,-8%,?,93%,4%,?
CCOc1cc(/C=N/NC(=O)N/N=C/c2ccc(O)c(OCC)c2)ccc1O,8.9µM*,-33%,-20%,53%,nt,nt
COc1cc(OC)c2c(O)c3c(c(-c4c5c(c(O)c6c(OC)cc(OC)cc46)CO[C@@H](C)[C@H]5O)c2c1)[C@H](O)[C@H](C)OC3,?,40µM*,20µM*,?,?,35µM*
Cc1cccc(NC(=O)CSc2nc(NS(=O)(=O)c3ccccc3)cc(=O)[nH]2)c1,-8%,-28%,-4%,?,1%,32µM*
Nc1ccc(CCn2ccnc2)cc1,6%,-15%,-21%,-17%,21%,20%
O=C(O)CP(=O)(O)O,1%,8%[60.1 µM],-4%,13µM*!,5%,1%
CO[C@@]1(NC(=O)CSCC#N)C(=O)N2C(C(=O)O)=C(CSc3nnnn3C)CS[C@@H]21,11µM*,-5%[60.1 µM],2.2µM*!,?,-5%,-2%
O=C1c2ccccc2-c2onc3c(NCCO)cc(NC4CCCCC4)c1c23,5%,-32%,-15%,-13%,nt,1%
